Reference: PubChem BioAssay AID1438 (Sanford-Burnham Center for Chemical Genomics, 2008)
In all, about 2,200 compounds went through this assay and about 45 (2%) were called active. No rule for the calls is given here. Only a sample is shown. Measured potencies and affinities stand elsewhere.

The compounds below were run against Runt-related transcription factor 1 (Homo sapiens) + Core-binding factor subunit beta (Homo sapiens) (UniProt Q01196+Q13951) (assay: inhibitors of RUNX1 Runt–CBFb-SMMHC binding, biochemical, TR-FRET (AID 1438)). Details: TR-FRET Runt domain–CBFb-SMMHC binding, at 20 µM, hits give high values.
Chain of Runt-related transcription factor 1 (Homo sapiens) + Core-binding factor subunit beta (Homo sapiens) (Q01196 whole entry, looked up, the tested form may be a part): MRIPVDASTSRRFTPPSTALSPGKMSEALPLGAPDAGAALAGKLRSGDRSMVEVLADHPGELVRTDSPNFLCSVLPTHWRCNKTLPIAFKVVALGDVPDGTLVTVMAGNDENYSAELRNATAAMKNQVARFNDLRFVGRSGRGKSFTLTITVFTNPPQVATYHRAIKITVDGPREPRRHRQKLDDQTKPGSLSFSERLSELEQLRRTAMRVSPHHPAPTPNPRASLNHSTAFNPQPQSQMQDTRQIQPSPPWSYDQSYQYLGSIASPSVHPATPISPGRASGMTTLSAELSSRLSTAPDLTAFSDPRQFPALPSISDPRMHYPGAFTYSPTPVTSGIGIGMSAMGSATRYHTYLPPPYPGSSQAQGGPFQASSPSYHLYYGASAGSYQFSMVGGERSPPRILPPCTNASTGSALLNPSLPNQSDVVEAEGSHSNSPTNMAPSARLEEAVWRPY
Chain of Runt-related transcription factor 1 (Homo sapiens) + Core-binding factor subunit beta (Homo sapiens) (Q13951 whole entry, looked up, the tested form may be a part): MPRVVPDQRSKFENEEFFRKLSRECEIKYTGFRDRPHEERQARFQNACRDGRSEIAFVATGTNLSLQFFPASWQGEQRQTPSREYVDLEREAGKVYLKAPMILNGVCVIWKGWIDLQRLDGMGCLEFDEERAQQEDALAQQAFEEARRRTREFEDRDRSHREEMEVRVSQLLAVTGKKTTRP

inhibition, inactive:
CCc1ccc(S(=O)(=O)Nc2ccc(-c3nc4cccnc4s3)cc2)s1 44%
COc1ccccc1-n1c(SCc2cc(=O)oc3cc(O)ccc23)nc2ccccc2c1=O 29.8%
Cc1cc(=O)oc2cc(OC(=O)c3cncc(Br)c3)ccc12 -4.4%
O=C(Cn1c2ccccc2c(=O)c2ccccc21)N/N=C/c1ccc(N2CCCC2)c([N+](=O)[O-])c1 10.6%
COc1ccc(C2C=C(c3ccccc3)Nc3ncnn32)cc1 (configuration not stated) 30.8%
Cc1ccc(CNC(=O)c2cc3c(=O)n4ccccc4nc3n(CC3CCCO3)c2=N)cc1 (configuration not stated) 36.3%
CCOC(=O)c1cc2c(=O)n3ccccc3nc2n(CCCOC)c1=NC(=O)c1ccncc1 2.5%
COCCN1C=C(C(=O)OC)C(c2cc(Br)c(OC)c(OC)c2)C(C(=O)OC)=C1 47.6%
O=C(Cn1c2ccccc2c(=O)c2ccccc21)Nc1cccc(F)c1 39%
c1ccc(-c2onc3cc4c(cc23)OCCO4)cc1 17.4%
CCOc1ccc2nc(NCCNC(=O)CC)c(C#N)cc2c1 33.5%
COc1nc(N)c(S(=O)(=O)c2ccccc2)cc1C#N 8.9%
Cc1cc(C)cc(Oc2nc3ccccn3c(=O)c2/C=C(\C#N)C(=O)NC2CCS(=O)(=O)C2)c1 (configuration not stated) -134%
Cc1cccc(C)c1NC(=O)COC(=O)c1c2c(nc3ccccc13)/C(=C\c1ccc3c(c1)OCO3)CCC2 1.3%
COCCCNC(=O)c1cc2c(=O)n3cc(C)ccc3nc2nc1NCC1CCCO1 (configuration not stated) -2.6%
N=c1c(C(=O)NCc2ccc(F)cc2)cc2c(=O)n3ccccc3nc2n1CCCN1CCOCC1 38.7%
Cc1ccc(C2C3=C(CC(C)(C)CC3=O)N(CCN3CCOCC3)C3=C2C(=O)CC(C)(C)C3)cc1 42.9%
O=C(CCC(=O)N/N=C/c1cc(Cl)cc(Cl)c1O)NCc1ccccc1 -4.9%
O=C(COC(=O)COc1ccccc1[N+](=O)[O-])NC1CCCC1 -6%
O=C(O)c1cc2ccc3ccccc3c2oc1=O 34.5%
Fc1ccc(CSc2nc3ncccc3[nH]2)cc1 -9.6%
O=c1[nH]c2ccccc2nc1/C=C/c1ccccc1 -5.7%
